{
  "source": "PubChem BioAssay AID602252",
  "about": "(Broad Institute, 2012)",
  "note": "Hit rate of the full screen: of about 300,000 compounds, about 2,700 (0.9%) were called active.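 The calls were made as follows: active = mean inhibition of at least 30% with at least half of replicates also reaching 30%; inconclusive = no clear call, values can overlap the other calls; inactive = the rest.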 The sample as a whole holds a higher share of actives than the screen did.",
  "data": [
    {"biological_target": "Golgi-associated PDZ and coiled-coil motif-containing protein (Homo sapiens) (UniProt Q9HD26)", "test": "untagged CAL PDZ binding inhibitors, primary screen, biochemical, fluorescence polarization, HTS (AID 602252);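 also: 0% = DMSO neutral control and 100% = excess unlabeled competitor peptide PRC23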", "conditions": "purified CAL PDZ, TMR-peptide fluorescence polarization, 1 h; at 24.9 µM; hits give high values", "values": [
      {"smiles": "COc1ccc(S(=O)(=O)N2C[C@H]3CON(C)[C@H]3C[C@H]2c2cccc(Br)c2)cc1", "inhibition": "-1.19% (inactive)"},
      {"smiles": "CS(=O)(=O)N1CCc2cc(C(=O)Nc3ccccc3Br)ccc21", "inhibition": "-1.26% (inactive)"},
      {"smiles": "O=C(OCC(=O)N1CCN(C(=O)c2ccco2)CC1)c1c(Cl)cccc1Cl", "inhibition": "-0.558% (inactive)"},
      {"smiles": "O=C(NCCC(=O)N1O[C@@H]2C=C[C@H]1C2)OCC1c2ccccc2-c2ccccc21", "inhibition": "-5.2% (inactive)"},
      {"smiles": "Cn1c(SCC(=O)Nc2ccc(Br)cc2F)nnc1-c1ccco1", "inhibition": "-0.672% (inactive)"},
      {"smiles": "O=[N+]([O-])c1cc2ccccc2nc1-c1ccccc1", "inhibition": "3.37% (inactive)"},
      {"smiles": "O=S(=O)(NCCc1ccccn1)c1cc(Cl)cc(Cl)c1O", "inhibition": "-0.874% (inactive)"},
      {"smiles": "Cc1cccc(OCC(=O)OCC(=O)Nc2ccc(Cl)cn2)c1", "inhibition": "74.8% (active)"},
      {"smiles": "COc1cccc2oc(CCc3ccccc3)cc(=O)c12", "inhibition": "-0.506% (inactive)"},
      {"smiles": "Cc1ccc(OCC(=O)Nc2ccc(C(=O)O)cc2NC(=O)COc2ccc(C)c(C)c2)cc1C", "inhibition": "56.8% (active)"},
      {"smiles": "COc1ccc(Cl)cc1NC(=O)C1CC(=O)N(c2ccc(F)cc2)C1", "note": "(stereo not drawn)", "inhibition": "-7.15% (inactive)"},
      {"smiles": "CCC1([N+](=O)[O-])COC(c2ccc(C(C)C)cc2)OC1", "note": "(stereo not drawn)", "inhibition": "2.08% (inactive)"},
      {"smiles": "C=CC(COCc1ccccc1)N(CC(=O)OC)S(=O)(=O)c1cc(Br)ccc1OC", "note": "(stereo not drawn)", "inhibition": "-5.08% (inactive)"},
      {"smiles": "COc1ccc(C(=O)OCc2cc(=O)n3ccsc3n2)cc1F", "inhibition": "-3.31% (inactive)"},
      {"smiles": "CCOC(=O)c1ccccc1NC(=O)CSc1nc2c(sc(=S)n2CC)c(=O)[nH]1", "inhibition": "-5.33% (inactive)"},
      {"smiles": "CC1CC(C)CN(C(=O)C2CC(=O)N(c3ccc(F)cc3)C2)C1", "note": "(stereo not drawn)", "inhibition": "-2.8% (inactive)"},
      {"smiles": "C=CCNc1cnn(-c2ccc(C)cc2)c(=O)c1Cl", "inhibition": "82% (active)"},
      {"smiles": "Cc1cccc(OC(=O)c2sc3ncn(C)c(=O)c3c2C)c1", "inhibition": "-1.6% (inactive)"},
      {"smiles": "Cn1cccc1C(=O)N1CCc2ccccc2C1", "inhibition": "91.2% (active)"},
      {"smiles": "CN(C)CCNC(=O)c1ccc(Cl)c2cc3ccccc3nc12", "inhibition": "-3.6% (inactive)"},
      {"smiles": "O=C(N[C@@H]1C/C=C\\C[C@@H](CC(=O)N(CCO)Cc2ccccc2)C(=O)N[C@H](Cc2ccccc2)COC1=O)OCC1c2ccccc2-c2ccccc21", "inhibition": "14.1% (inactive)"},
      {"smiles": "COc1ccc(NC(=O)C(C)N2c3cccc4cccc(c34)S2(=O)=O)c(OC)c1", "note": "(stereo not drawn)", "inhibition": "62.5% (active)"},
      {"smiles": "COc1cc(OC)cc(-c2sc3ccc(OC)cc3c2-c2ccc3cc[nH]c3c2)c1", "inhibition": "-4.97% (inactive)"}
    ]}
  ]
}
